Each structure is given as a SMILES string. Activity calls are given as the source filed them. Rule as the data show it: active = inhibition above about 33%; inactive = the rest.

This is an account of results in PubChem BioAssay.

The nature of the experiment: compounds suppressing VP16-driven luciferase signal – cell-based, luminescence, high throughput, counter-screen for LRH-1 inverse agonist project (AID 651615). Particulars: Gal4-VP16 luciferase reporter cells, at 3.6 µM, active compounds read high. On the technique in general: A counterscreen serves to expose hits that act by an unwanted route or on another target.
For the compound `Cc1ccc(C2CC(C(F)(F)F)n3nc(C(=O)NCc4ccco4)cc3N2)cc1` (centres undefined), the inhibition was -8.91% (inactive).
The same measure for `Cc1ccccc1Oc1nc2c(C)cccn2c(=O)c1/C=C(\C#N)C(=O)NC1CCS(=O)(=O)C1` (centres undefined): 18.6% (inactive); for `CC(NC(=O)CCl)c1ccccc1Br` (centres undefined): -27.4% (inactive); for `O=C(Cn1cc(COc2ccc(C(=O)c3ccccc3)cc2)nn1)c1ccc(O)cc1`: 59.6% (active).
On to `COc1cc2c(cc1OC)-c1c(OC)c(OC)cc3ccnc(c13)C2=O`, for which the inhibition was 25.4% (inactive).
The same measure for `CN(C)c1ccc(C=c2c3ccccc3n3c2c2ccccc2[n+]3C)cc1`: 91.7% (active).
On to `CSc1nc(SCC(=O)NCc2ccco2)c2c3c(sc2n1)COC(C)(C)C3`, for which the inhibition was 3.39% (inactive).
For `Cc1nc2cc(N3CCCCC3)c(NC(=O)c3cccnc3)cc2c(=O)n1Cc1ccccc1` the value was -17% (inactive); for `O=C(C[C@H]1CC[C@@H]2[C@H](COC[C@H](O)CN2Cc2cccc(C(F)(F)F)c2)O1)NCCc1ccccc1`, 1.55% (inactive).
Regarding `Cc1ccc(-c2csc(NC(=O)C3CCN(S(=O)(=O)c4cccs4)CC3)n2)cc1`, the inhibition is 47.9% (active).
With `C/C(=N\N=C(N)N)c1cc(Cl)ccc1Cl`, the inhibition was 75.8% (active).
Regarding `Cc1cccc(NC(=O)CSC2=NN3CCCC(=O)N=C3S2)c1C`, the inhibition is -5.97% (inactive).
As for `CCN(CC)c1nc(C)c(C(C)=O)cc1C#N`, the inhibition was 12% (inactive).
For `COc1cc(-c2cc(-c3ccc(O)cc3)nc(N)c2C#N)ccc1O`, the inhibition was -133% (inactive).
As for `COc1cccc(C(C)(O)c2nc(-c3ccc(S(C)(=O)=O)cc3)cs2)c1` (centres undefined), the inhibition is 24% (inactive).
The same measure for `O=C(Nc1nc(-c2ccccn2)cs1)c1ccc([N+](=O)[O-])o1`: 16.4% (inactive).
For `COc1cc(C)c(C(=O)Oc2cc(C)c(C(=O)O)c(O)c2C)c(O)c1C`, the inhibition is -10.6% (inactive).
In the case of `CC1(C)Cc2c(sc3nc(SCC(=O)NCc4ccco4)n(-c4ccccc4)c(=O)c23)CS1`, the inhibition was 4.77% (inactive).
On to `CC(=O)Nc1cccc(C(=O)OCC(=O)N2CCN(C(=O)COC(=O)c3cccc(NC(C)=O)c3)CC2)c1`, for which the inhibition was -10.3% (inactive).
As for `COc1ccc(NC(=O)COC(=O)/C=C/C(=O)OCC(=O)Nc2ccc(OC)c(Cl)c2)cc1Cl`, the inhibition was -16% (inactive).
The same measure for `Cc1nnsc1C(=O)NC1CCCc2c1cnn2-c1ccc(F)cc1F` (centres undefined): 55.9% (active); for `NS(=O)(=O)c1ccc(CCNC(=O)COc2ccc3c4c(c(=O)oc3c2)CCC4)cc1`: -15.4% (inactive); for `Cc1ccc(NC(=O)CSc2nnc(-c3n[nH]c4ccccc34)n2-c2ccccc2)c(C)c1`: 4.59% (inactive).
For the compound `CNc1c2cccc(C)c2nc2c(C(=O)NCCN(C)C)cccc12`, the inhibition is 74.7% (active).
The same measure for `O=C(CCl)Nc1ccc(S(=O)(=O)NC2=NCCCCC2)cc1`: 17.7% (inactive); for `Cc1ccc(Sc2ccc(NC(=O)CCl)cc2)cc1C`: -14.4% (inactive); for `O=C1/C(=C\c2ccc(Cl)c(Cl)c2)CN(C(=O)CCN2CCOCC2)C/C1=C/c1ccc(Cl)c(Cl)c1`: 79% (active).
Take `Cc1c(C)c2ccc(OCC(=O)N3CC[C@@]4(O)CCCC[C@H]4C3)cc2oc1=O`: the inhibition was -3.1% (inactive).
In the case of `COc1ccc(N2CCN(C(=O)CSc3nnc(-c4cc5ccccc5cc4O)n3C)CC2)cc1`, the inhibition was 13.6% (inactive).
For `CCc1ccccc1NC(=O)CSc1nnc([C@@H]2CCCN2C(=O)OC(C)(C)C)o1`, the inhibition is -8.78% (inactive).
For `Cc1cc(Br)ccc1NC(=O)CN1C(=O)CCC1=O` the value was 4.01% (inactive); for `O=C(c1ccc(=O)n(Cc2ccccc2)n1)N1CCN(C/C=C/c2ccccc2)CC1`, 5.07% (inactive); for `CCc1c(C)nc(SCC(=O)Nc2ccc3c(c2)OCCO3)[nH]c1=O`, -6.83% (inactive).
In the case of `O=C(Nc1ccc(N2CCOCC2)c(Cl)c1)c1ccc([N+](=O)[O-])o1`, the inhibition is -84.8% (inactive).
With `COc1ccccc1NC(=O)CN1CCN(CC(=O)Nc2ccc3c(c2)OCCO3)CC1`, the inhibition was -7.19% (inactive).
Turning to `Cc1cccc(NC(=O)CSc2ccc(-c3ccco3)nn2)c1C`, the inhibition was -3.56% (inactive).
For `S=C(NCc1ccccc1)Nc1ccncc1` the value was 13.1% (inactive); for `Cn1cccc1C(=O)OCC(=O)N1CCN(c2ccccc2)CC1`, -18.1% (inactive); for `CN(C)c1ccc(CNc2ncnc3sccc23)cc1`, 42.5% (active).

The inhibition is the drop in the measured response relative to a control, in per cent.
